Among the test systems are SR leukemia; RPMI-8226 leukemia; OVCAR-8 ovarian; OVCAR-5 ovarian; OVCAR-4 ovarian; SK-OV-3 ovarian; IGROV1 ovarian; OVCAR-3 ovarian; HS 578T breast; NCI/ADR-RES ovarian.
What all share (test): NCI-60 one-dose screen, 48 h (100 = growth as untreated, 0 = no growth, -100 = all killed)
Common to all, as to conditions: 10 µM unless noted

SMILES strings stand for the structures. Compounds without any hit were thinned out: in the full panel of roughly 83,000, 20% have a hit.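 Percent growth is the endpoint: 0 to 100 indicates growth inhibition (40 means 60% inhibition), 0 means no net growth, and negative values indicate cell death.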 Active and inactive are the calls of the source. How the source made its calls: active means growth percent below 10; inactive means the rest.

For the molecule `O=C(Nc1cccc(-c2ccc(N3CCOCC3)nn2)c1)Nc1cccc(C(F)(F)F)c1`, the growth with SR leukemia is 60.4% (inactive); in the test with RPMI-8226 leukemia, 31.4% (inactive); with OVCAR-8 ovarian it was 35.4% (inactive); with OVCAR-5 ovarian, 125% (inactive); with OVCAR-4 ovarian it was 73.3% (inactive); in the test with SK-OV-3 ovarian, 104% (inactive). Further, the growth is 97.1% (inactive) in the test on IGROV1 ovarian, 74.3% (inactive) in the test with OVCAR-3 ovarian, 91.6% (inactive) in the test on HS 578T breast and 72.2% (inactive) in the test on NCI/ADR-RES ovarian.
For `COc1c(C(=O)Nc2ccc(C)c(Br)c2)ccc2ccccc12`, the growth is 54.3% (inactive) with SR leukemia; 95.7% (inactive) with RPMI-8226 leukemia; 99.3% (inactive) in the test on OVCAR-8 ovarian; 92.2% (inactive) in the test with OVCAR-5 ovarian; 82.9% (inactive) in the test with OVCAR-4 ovarian; 97.9% (inactive) with SK-OV-3 ovarian. Further, the growth in the test with IGROV1 ovarian is 94.3% (inactive); in the test with OVCAR-3 ovarian it was 107% (inactive); in the test on HS 578T breast, 85.5% (inactive); with NCI/ADR-RES ovarian it was 84.6% (inactive).
On to `O=C(NCCCl)Nc1ncccc1OCc1ccccc1`, for which the growth was 78% (inactive) in the test on SR leukemia; 99.4% (inactive) with RPMI-8226 leukemia; 104% (inactive) in the test on OVCAR-8 ovarian; 90.9% (inactive) in the test with OVCAR-5 ovarian; 96.8% (inactive) with OVCAR-4 ovarian; 114% (inactive) with SK-OV-3 ovarian. Moreover, the growth with IGROV1 ovarian is 95.8% (inactive); in the test on OVCAR-3 ovarian it was 107% (inactive); with HS 578T breast it was 110% (inactive); in the test with NCI/ADR-RES ovarian, 106% (inactive).
For the molecule `CCn1cc(C(=O)NNC(=S)Nc2ccc(C)cc2)c(=O)c2ccc(C)nc21`, the growth in the test with SR leukemia was 104% (inactive); with RPMI-8226 leukemia it was 98.9% (inactive); with OVCAR-8 ovarian it was 95.6% (inactive); in the test on OVCAR-5 ovarian, 107% (inactive); in the test on OVCAR-4 ovarian, 102% (inactive); with SK-OV-3 ovarian, 106% (inactive). Further, the growth is 95.7% (inactive) with IGROV1 ovarian, 103% (inactive) with OVCAR-3 ovarian, 95.8% (inactive) with HS 578T breast and 95.6% (inactive) in the test on NCI/ADR-RES ovarian.
Take `CCc1ccc(CCCC(=O)O)cc1`: the growth is 96.2% (inactive) in the test with SR leukemia; 103% (inactive) in the test on RPMI-8226 leukemia; 107% (inactive) in the test on OVCAR-8 ovarian; 98.3% (inactive) in the test with OVCAR-5 ovarian; 104% (inactive) with OVCAR-4 ovarian; 100% (inactive) in the test on SK-OV-3 ovarian. The growth with IGROV1 ovarian was 105% (inactive); in the test on OVCAR-3 ovarian, 108% (inactive); in the test on HS 578T breast, 101% (inactive); in the test on NCI/ADR-RES ovarian, 99.1% (inactive).
In the case of `COc1ccc(C(=O)N2c3ccccc3Sc3ccccc32)c(OC)c1`, the growth in the test on SR leukemia is 22.4% (inactive); in the test on RPMI-8226 leukemia it was 16.2% (inactive); in the test on OVCAR-8 ovarian it was 27.9% (inactive); in the test with OVCAR-5 ovarian it was 47.8% (inactive); in the test on OVCAR-4 ovarian, 57.1% (inactive); in the test on SK-OV-3 ovarian it was 36.9% (inactive). In addition, the growth with IGROV1 ovarian was 52.5% (inactive); in the test with OVCAR-3 ovarian, -28% (active); in the test with HS 578T breast, 14.7% (inactive); in the test on NCI/ADR-RES ovarian, -0.356% (active).
In the case of `Cc1cc(C(=O)Nc2ncc(Cc3cccc(C(F)(F)F)c3)s2)c2ccccc2n1`, the growth is 9.35% (active) in the test on SR leukemia; 33.9% (inactive) with RPMI-8226 leukemia; 43.4% (inactive) in the test with OVCAR-8 ovarian; 47.7% (inactive) in the test with OVCAR-5 ovarian; 42.4% (inactive) in the test on OVCAR-4 ovarian; 36% (inactive) in the test on SK-OV-3 ovarian. Further, the growth in the test with IGROV1 ovarian was 31.5% (inactive); with OVCAR-3 ovarian, 13.3% (inactive); in the test with HS 578T breast, -0.594% (active); in the test with NCI/ADR-RES ovarian, 16.4% (inactive).
Turning to `O=C(CSc1nc2sc3c(c2c(=O)n1-c1ccccc1)CCCCC3)N/N=C/c1cccc([N+](=O)[O-])c1`, the growth was 38.3% (inactive) in the test on SR leukemia; 73.4% (inactive) with RPMI-8226 leukemia; 16.3% (inactive) in the test with OVCAR-8 ovarian; 78% (inactive) in the test with OVCAR-5 ovarian; -6.2% (active) in the test on OVCAR-4 ovarian; 80.4% (inactive) in the test with SK-OV-3 ovarian. For the same molecule, the growth was 71.1% (inactive) in the test on IGROV1 ovarian, 10.9% (inactive) in the test with OVCAR-3 ovarian, -1.34% (active) in the test with HS 578T breast and 44% (inactive) in the test on NCI/ADR-RES ovarian.
As for `O=C1NC(=O)C(Cc2ccc(OCc3ccc(-c4ccc(Cl)cc4Cl)cc3)cc2)S1` (stereo not given), the growth in the test with SR leukemia is 29.3% (inactive); in the test on RPMI-8226 leukemia, 38.5% (inactive); with OVCAR-8 ovarian it was 42.6% (inactive); in the test with OVCAR-5 ovarian it was 80.6% (inactive); in the test on OVCAR-4 ovarian it was 47.4% (inactive); in the test on SK-OV-3 ovarian, 61.8% (inactive). For the same molecule, the growth with IGROV1 ovarian was 52.2% (inactive); in the test with OVCAR-3 ovarian it was 65.7% (inactive); with HS 578T breast, 65.1% (inactive); in the test with NCI/ADR-RES ovarian it was 22.7% (inactive).
For `COC(=O)[C@@H](CCCCNC(=O)[C@]12CCC(C)(C)C[C@@H]1C1=CC[C@@H]3[C@@]4(C)C/C(=C/c5ccco5)C(=O)C(C)(C)[C@@H]4CC[C@@]3(C)[C@]1(C)CC2)NC(=O)[C@]12CCC(C)(C)C[C@@H]1C1=CC[C@@H]3[C@@]4(C)C/C(=C/c5ccco5)C(=O)C(C)(C)[C@@H]4CC[C@@]3(C)[C@]1(C)CC2`, the growth was 87.9% (inactive) with SR leukemia; 100% (inactive) with RPMI-8226 leukemia; 104% (inactive) in the test on OVCAR-8 ovarian; 108% (inactive) with OVCAR-5 ovarian; 127% (inactive) in the test on OVCAR-4 ovarian; 106% (inactive) in the test on SK-OV-3 ovarian. Moreover, the growth was 107% (inactive) with IGROV1 ovarian, 115% (inactive) with OVCAR-3 ovarian, 104% (inactive) with HS 578T breast and 112% (inactive) with NCI/ADR-RES ovarian.
With `C#CCOc1cccc(Nc2ncnc3ccc(NC(=O)C=C)cc23)c1`, the growth was 21.1% (inactive) with SR leukemia; 35.7% (inactive) in the test on RPMI-8226 leukemia; 32.4% (inactive) in the test on OVCAR-8 ovarian; 52.6% (inactive) with OVCAR-5 ovarian; 59.3% (inactive) with OVCAR-4 ovarian; -3.78% (active) with SK-OV-3 ovarian. The growth in the test on IGROV1 ovarian was -6.06% (active); in the test with OVCAR-3 ovarian it was 19.2% (inactive); in the test with HS 578T breast, 42.4% (inactive); in the test on NCI/ADR-RES ovarian it was 36.1% (inactive).
As to `COc1ccc(-c2nc3c(ncc4ccc(=O)[nH]c43)s2)cc1`, the growth is 45.5% (inactive) in the test on SR leukemia; 69.2% (inactive) in the test with RPMI-8226 leukemia; 83.9% (inactive) in the test with OVCAR-8 ovarian; 90% (inactive) in the test on OVCAR-5 ovarian; 98.8% (inactive) with OVCAR-4 ovarian; 102% (inactive) in the test with SK-OV-3 ovarian. Also, the growth is 67.5% (inactive) in the test on IGROV1 ovarian, 85.5% (inactive) with OVCAR-3 ovarian, 88% (inactive) with HS 578T breast and 74.6% (inactive) in the test with NCI/ADR-RES ovarian.
`CCOC(=O)c1nn(-c2ccc(S(N)(=O)=O)cc2)c2nc(C)cc(=O)n12`: the growth with SR leukemia was 104% (inactive); in the test with RPMI-8226 leukemia, 103% (inactive); in the test on OVCAR-8 ovarian, 105% (inactive); with OVCAR-5 ovarian, 117% (inactive); in the test on OVCAR-4 ovarian, 102% (inactive); in the test with SK-OV-3 ovarian, 105% (inactive). Further, the growth in the test with IGROV1 ovarian was 98.7% (inactive); in the test on OVCAR-3 ovarian it was 110% (inactive); in the test with HS 578T breast, 103% (inactive); in the test with NCI/ADR-RES ovarian, 103% (inactive).
Take `C#CCOc1cccc(Nc2ncnc3cc(NC(=O)C=C)ccc23)c1`: the growth was 13% (inactive) in the test with SR leukemia; 13.3% (inactive) in the test with RPMI-8226 leukemia; 4.37% (active) with OVCAR-8 ovarian; 54.3% (inactive) in the test with OVCAR-5 ovarian; 45.5% (inactive) in the test on OVCAR-4 ovarian; 29.6% (inactive) in the test on SK-OV-3 ovarian. Further, the growth in the test with IGROV1 ovarian is 6.96% (active); with OVCAR-3 ovarian it was 6.09% (active); in the test with HS 578T breast it was 18.2% (inactive); in the test on NCI/ADR-RES ovarian, 14.9% (inactive).
With `O=C(O)CCCN1C(=O)/C(=C/c2cn(-c3ccccc3)nc2-c2ccc([N+](=O)[O-])cc2)SC1=S`, the growth in the test on SR leukemia was 33.3% (inactive); in the test with RPMI-8226 leukemia, 46.8% (inactive); in the test with OVCAR-8 ovarian it was 44.4% (inactive); in the test on OVCAR-5 ovarian, 94.3% (inactive); in the test with OVCAR-4 ovarian it was 64% (inactive); with SK-OV-3 ovarian, 59.1% (inactive). Also, the growth was 58.3% (inactive) with IGROV1 ovarian, 61.6% (inactive) in the test on OVCAR-3 ovarian, 63.6% (inactive) with HS 578T breast and 43.5% (inactive) in the test on NCI/ADR-RES ovarian.
As to `O=C(CN1C(=O)S/C(=C\c2ccccc2)C1=O)Nc1ncc(Cc2ccccc2Cl)s1`, the growth is 113% (inactive) in the test on SR leukemia; 103% (inactive) in the test on RPMI-8226 leukemia; 93.3% (inactive) in the test on OVCAR-8 ovarian; 103% (inactive) in the test with OVCAR-5 ovarian; 89.6% (inactive) in the test on OVCAR-4 ovarian; 102% (inactive) with SK-OV-3 ovarian. The growth with IGROV1 ovarian is 94.6% (inactive); in the test on OVCAR-3 ovarian, 109% (inactive); in the test on HS 578T breast, 102% (inactive); with NCI/ADR-RES ovarian, 96.2% (inactive).

For the origin of these results see PubChem BioAssay (NCI).
